# In the library only some 1.7% were active in any assay of this set; here they are far more common.
# p53ts 39C tox = kills p53ts cells at the nonpermissive temperature; Potency, µM (titrated, usually from 46.1 µM), inactives show top-dose activity change, negative = cell killing, usual class: cytotoxic; H1299-p53A138V viability at 39C, ATP luminescence, 24 h; hit rate 1.5% among 130,000; also: % is scaled to controls: 0 for no effect and ±100 for the full control effect; nearly all actives have a fitted effect of over 55% in size
# p53ts 32C kill = kills p53ts cells at the permissive temperature; H1299-p53A138V at 32C, ATP luminescence viability, 24 h; Potency, µM (series often up to 46.1 µM), without a hit: top-dose activity change, negative = cytotoxicity, most hits filed as cytotoxic; hit rate 0.93% among 130,000; AID 924;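 also: 0% = DMSO and -100% = full killing by reference compound; nearly all actives have a fitted effect of over 55% in size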
#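 Cells: H1299 p53ts (A138V), 600/well, pre-incubated 16–30 h at 37C. Cpd up to 46 uM, 24 h, 32C. Readout: ATPlite luminescence, 20 min RT. Normalization: DMSO vs tamoxifen 100 uM. AC50 by Hill equation.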
# Imprint erasure = inducers of genomic imprint erasure in mouse ES cells; Potency, µM (doses to about 60.7 µM), for the others: at the highest dose activity change, positive = activation, usual class: activators; hit rate 0.02% among 110,000; mouse ES Peg3-LacZ reporter, beta-gal luminescence, 40 h
#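 Gelatin-coated wells received 300 freshly trypsinized female ES cells with a Peg3LacZ-Neo reporter on the maternal allele, then incubated 40 hours at 37C. BetaGlo was added for 5 minutes at room temperature before a single luminescence read.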
# IkB sig inh = inhibitors of IkB signaling in ABC-DLBCL cells; ABC-DLBCL IkBa-CBG/CBR dual luciferase ratio, 4 h; response scale: scaled: untreated 0%, proteasome inhibitor 100%; Potency, µM (titrated, usually from 57.1 µM), for inactives: top-dose IkBa stabilization activation; hit rate 0.04% among 110,000; AID 445; active = well fitted curve in the direction sought with a large enough effect in the signal ratio, not every such curve was filed as active; inconclusive = small, poorly fitted or top-dose-only effect, or a change in a side signal; the % refers to the signal ratio;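 also: the direction sought is a rising ratio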
#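 Luminescence ratio of IκBα-fused green versus native red beetle luciferase in OCI-Ly3 cells, 4 h post-doxycycline with compound; red signal alone, scaled from basal (0%) to zero light (-100%), flagged nonspecific or cytotoxic effects.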
# * marks the source's active call; other numbers are inactive results; ? = inconclusive; . = no result shown; [ ] = another dose, or the depositor's remark. Unless noted, calls follow the shape of the dose curve; as a rule, active = well fitted curve in the direction sought with a large enough effect; inconclusive = small, poorly fitted or top-dose-only effect, or another doubt; inactive = no such curve, though single readings can be large; an effect the other way counts as inactive or inconclusive. Potency is read from the fitted curve at half-maximal effect.
SMILES,p53ts 39C tox,p53ts 32C kill,Imprint erasure,IkB sig inh
Cc1cccc(N2CCN(C(=O)C3CCN(C(=O)c4cc5sccc5n4C)CC3)CC2C)c1 (stereo unspecified),13µM*,-11%,23%[10.9 µM],?
Nc1ccc2ncccc2c1,3.2µM*,?,-28%,3%
COC(=O)N1CCC2(CCCN(Cc3ccc(C#N)cc3)C2)CC1,-2%,0%,.,3%[11.4 µM]
CCOc1ccc(C2=C(C(C)=O)Sc3nnc(C)n3N2C(C)=O)cc1,-34%,-3%,-17%[10.9 µM],?
OCCN(CCO)c1ncnc2nc[nH]c12,11%[9.22 µM],4%[9.22 µM],-14%[10.9 µM],0%[11.4 µM]
Cc1c(/C=N\NC(=O)C2COc3ccccc3O2)c2ccccc2n1C (stereo unspecified),-10%,.,.,.
O=C(Nc1ccc(N2CCOCC2)c(Cl)c1)c1ccco1,16µM*,13µM*,-35%,4%
c1ccc(-c2noc(-c3ccco3)n2)nc1,?,-30%,-91%,?
CN(C(=O)c1ccccc1C(=O)O)C1CC(C)(C)NC(C)(C)C1,1%,4%,2%,14%
CCCCCCC#Cc1cc(OC)c(OC)cc1C(N1CC(C)c2ccccc21)N1CC(C)c2ccccc21 (stereo unspecified),-2%[9.22 µM],6%[9.22 µM],.,.
O=C(O)c1cc(-c2ccc3cc4c(cc3c2)OCO4)nc2ccccc12,1.3µM*,1.6µM*,-50%[10.9 µM],0%[11.4 µM]
Cc1ccc2sc(-c3ccc(N)cc3)nc2c1,3.2µM*,2.5µM*,-49%[10.9 µM],21%
COc1ccc(/C=N/Nc2nncc3ccccc23)cc1,3.2µM*,.,.,.
CCOC(=O)c1nnn(CC(=O)Nc2cc(C)cc(C)c2)c1C(=O)OCC,26%,4%,5%[10.9 µM],?
CCn1c(COc2ccc(C)cc2)nnc1SCC(=O)Nc1ccc2c(c1)OCCO2,-3%,-4%,2%,0%
Cc1ccc(-c2nc3cc(N)ccc3o2)cc1,4µM*,4µM*,-79%,6%
Cc1ccc(C)c(N2CCN(S(=O)(=O)c3ccc(C(=O)N(C)C)s3)CC2)c1,-15%,-3%,-7%[10.9 µM],?
Cc1ccc(NC(=O)CSc2nc3n[nH]c(C)c3c(=N)n2-c2cccc(C)c2)cc1,0%,3%,-18%[10.9 µM],?
COc1ccc(N2CC(NC(=O)CCCc3ccccc3)CC2=O)cc1 (stereo unspecified),-19%,-2%,12%[10.9 µM],0%
Cc1ccc(-c2cc(C(=O)N3CCN(c4ncccn4)CC3)c3ccccc3n2)cc1,13µM*,13µM*,-20%,?
Cc1cc(C)n(-c2ccc(C(=O)Nc3ccc4c(c3)OCCO4)cc2)n1,?,?,-14%,?
Cc1ccc(CSc2nc3ccncc3n2Cc2nc(-c3ccccc3C)oc2C)cc1,7.9µM*,13µM*,-9%[10.9 µM],3%
CN(C)CCN(Cc1ccco1)C(=O)c1cc2c(s1)-c1ccccc1OC2,13µM*,-9%,-21%[10.9 µM],-1%
O=C(c1ccc(Cc2nc3ccccc3[nH]2)cc1)N1CCCCC1,2%,1%,.,.
Clc1ccc(-n2ncc3c(NC4CCCC4)ncnc32)cc1,16µM*,13µM*,-14%[10.9 µM],?
SMILES,p53ts 39C tox,p53ts 32C kill,Imprint erasure,IkB sig inh
CCn1nnc(NC(=O)c2ccc(C(C)(C)C)cc2)n1,5µM*,2.5µM*,.,-2%
CCN(c1ccccc1)C(CNS(=O)(=O)c1ccccc1)c1ccccc1 (stereo unspecified),?,23%,-12%[10.9 µM],2%
CCC(=O)Nc1ccc(NC(=O)c2ccco2)cc1,10µM*,13µM*,-34%,3%
O=C1C(Cl)=C(NCCN2CCOCC2)C(=O)c2ncccc21,5µM*,3.2µM*,-82%,.
C[C@H](O)[C@H](O)[C@@H](O)c1cnc2nc(N)[nH]c(=O)c2n1,.,.,.,1%[11.4 µM]
Cc1ccc(C)n1-c1nnc(N2CCCC(C(=O)NCc3cccc(Cl)c3)C2)s1 (stereo unspecified),-14%,0%,-15%[10.9 µM],?
CCOc1ccc(-c2nc(SCC(=O)Nc3ccc4c(c3)OCCO4)c(-c3ccc(F)cc3)[nH]2)cc1,16µM*,-29%,-12%[10.9 µM],?
CCNc1ncc2nc(-c3ccc(OC)cc3)c(=O)n(Cc3cccs3)c2n1,?,-17%,-6%,0%[11.4 µM]
O=S1(=O)N=C(Nc2nc3c(s2)CCCC3)c2ccccc21,4µM*,5µM*,-83%,?
